Experiment in all cases: NCI-60 one-dose screen, 48 h (100 = growth as untreated, 0 = no growth, -100 = all killed)
Settings in all cases: 10 µM unless noted

Test [1] has as its system HCT-15 colon.
In test [2] the test system is HT29 colon.
Test [3] relates to SNB-75 CNS.
The test system of test [4] is SNB-19 CNS.
Test [5] deals with U251 CNS.
Test [6] relates to PC-3 prostate.
Test [7] relates to SK-MEL-5 melanoma.
Test [8] deals with UACC-62 melanoma.
The subject of test [9] is LOX IMVI melanoma.
Test [10] concerns SK-MEL-2 melanoma.
Test [11] has as its system SN12C renal.
The subject of test [12] is UO-31 renal.
Test [13] has as its system TK-10 renal.
Test [14] deals with ACHN renal.
For test [15], the system named is CAKI-1 renal.
Test [16] relates to A498 renal.
For test [17], the system named is CCRF-CEM leukemia.
The subject of test [18] is MOLT-4 leukemia.
In test [19] the test system is SK-MEL-28 melanoma.
Test [20] concerns EKVX NSCLC.

Where “and” joins values, the source holds several entries; their conditions need not be identical. Equal entries are not always repeated. This is part of a sample that, as a whole, favours compounds with a hit. Of some 83,000 tested, about 20% had one in any assay.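 The test compound was applied at a single concentration to cells in 96-well plates for 48 hours, and percent growth was recorded.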 Calls of active or inactive are those of the source. Rule for the calls: active = growth percent below 10; inactive = the rest.

On to `O=C(N=C1C(=O)C2(CCCCC2)C2(N=C(c3ccccc3)OC2=O)C12CCCCC2)c1ccccc1` (stereo unspecified), for which the growth was 62.3% (inactive) in [1]; 51.5% (inactive) in [2]; 85.2% (inactive) in test [3]; 71.5% (inactive) in test [4]; 59.6% (inactive) in test [5]; 42.8% (inactive) in test [6]. The growth in test [7] is 64.6% (inactive); in [8], 58.6% (inactive); in test [9] it was 71.5% (inactive); in [10], 76% (inactive); in test [11], 77.8% (inactive); in test [12], 58.5% (inactive). Moreover, the growth in [13] was 86.2% (inactive); in [14], 80.5% (inactive); in [15] it was 70.9% (inactive); in test [16] it was 98.2% (inactive); in [17], 37.4% (inactive); in [18] it was 50.5% (inactive).

With `Cc1cc(NC(=O)NC(=O)c2ccccc2N(C)C)ccc1Oc1ncc(Br)cn1`, the growth is -31% (active) and 31% (inactive) in [1]; -15.9% (active) and 17% (inactive) in test [2]; -28.2% (active) and 12.9% (inactive) in test [3]; 29.2% (inactive) and 42.7% (inactive) in test [4]; -10.1% (active) and 25.9% (inactive) in test [6]; 2.16% (active) and 0.678% (active) in test [7]. In addition, the growth in test [8] was 30.4% (inactive) and 37% (inactive); in test [9] it was 27.3% (inactive) and 49.7% (inactive); in [19], 68.1% (inactive); in test [10], 48% (inactive) and 60.5% (inactive); in [20], 47.7% (inactive) and 42.5% (inactive); in [11], 51.6% (inactive) and 51.3% (inactive). Moreover, the growth was 24.2% (inactive) and 56.1% (inactive) in test [12]; 36.5% (inactive) and 63.1% (inactive) in test [13]; -17% (active) and 56.7% (inactive) in [14]; 25.9% (inactive) and 38.2% (inactive) in [15]; 15.2% (inactive) and 10.6% (inactive) in test [16]; 4.54% (active) and 17.5% (inactive) in test [17]. Further, the growth in [18] is 19.5% (inactive) and 26.5% (inactive).

On to `COc1ccc(/C=N/NC(N)=S)cc1`, for which the growth in test [1] is 106% (inactive); in test [2] it was 102% (inactive); in test [3] it was 87.7% (inactive); in test [4], 100% (inactive); in test [6], 86.9% (inactive); in test [7], 104% (inactive). Besides, the growth was 101% (inactive) in test [8]; 95.8% (inactive) in test [9]; 112% (inactive) in test [19]; 97.5% (inactive) in test [10]; 64.1% (inactive) in test [20]; 96.1% (inactive) in test [11]. The growth in [12] is 76.4% (inactive); in test [13] it was 104% (inactive); in test [14], 101% (inactive); in [15], 93.3% (inactive); in test [16], 73.4% (inactive); in test [17], 69.1% (inactive). In test [18], the growth is 136% (inactive).

Take `Oc1ccc(O)c(-c2ccccc2)c1`: the growth in test [1] is 22.8% (inactive); in [2], 102% (inactive); in test [3] it was 58.2% (inactive); in [4] it was 67.5% (inactive); in test [6] it was 64.3% (inactive); in [7], 42.9% (inactive). The growth in test [8] is 71.3% (inactive); in test [9], 49.3% (inactive); in test [19], 77.4% (inactive); in test [10], 72.5% (inactive); in test [20], 77.7% (inactive); in test [11], 68% (inactive). Also, the growth is 43.4% (inactive) in [12]; 96.8% (inactive) in test [13]; 74.1% (inactive) in test [14]; 74.6% (inactive) in test [15]; 132% (inactive) in test [16]; 10.1% (inactive) in [17]. Also, the growth in test [18] is 20.7% (inactive).

With `CN(C)c1ccc(C(=N)c2ccc(N(C)C)cc2)cc1`, the growth in test [1] was 23.5% (inactive) and 20.9% (inactive); in test [2] it was 2.09% (active) and 4.13% (active); in [3] it was -30.8% (active) and 8.36% (active); in test [4] it was 41.1% (inactive) and 38.3% (inactive); in test [6], 66% (inactive) and 47.3% (inactive); in test [7] it was 7.19% (active) and 22.7% (inactive). The growth is 31.4% (inactive) and 31.8% (inactive) in test [8]; 28.9% (inactive) and 33.9% (inactive) in test [9]; 44% (inactive) and 36% (inactive) in test [19]; 22.1% (inactive) and 3.75% (active) in test [10]; 58% (inactive) and 48.4% (inactive) in test [20]; 40.8% (inactive) and 42.4% (inactive) in [11]. Moreover, the growth is 50.1% (inactive) and 37.5% (inactive) in test [12]; 37% (inactive) and 67% (inactive) in test [13]; 50.9% (inactive) and 49.9% (inactive) in test [14]; 30.8% (inactive) and 19% (inactive) in [15]; 15.2% (inactive) and -1.88% (active) in test [16]; 33.5% (inactive) in [17]. The growth in test [18] was 29.2% (inactive) and 16.8% (inactive).

`CCCC(=O)Oc1ccc(CC)cc1`: the growth was 99.5% (inactive) in test [1]; 108% (inactive) in test [2]; 88.8% (inactive) in [3]; 109% (inactive) in test [4]; 101% (inactive) in test [6]; 106% (inactive) in test [7]. The growth in test [8] was 105% (inactive); in test [9] it was 97.8% (inactive); in test [19], 117% (inactive); in test [10], 107% (inactive); in [20], 99% (inactive); in test [11], 98.5% (inactive). The growth was 93.7% (inactive) in test [12]; 97.2% (inactive) in test [13]; 96.1% (inactive) in test [15]; 78.1% (inactive) in [16]; 107% (inactive) in [17]; 101% (inactive) in test [18].

As to `O=C1C=CC(n2cc(F)c(=O)[nH]c2=O)O1` (stereo unspecified), the growth was 57.8% (inactive) in test [1]; 39.4% (inactive) in [2]; 79.8% (inactive) in test [3]; 79% (inactive) in [4]; 92.9% (inactive) in test [6]; 60.4% (inactive) in test [7]. Further, the growth was 44.5% (inactive) in test [8]; 54.8% (inactive) in [9]; 75.1% (inactive) in test [19]; 109% (inactive) in test [10]; 93.3% (inactive) in [20]; 64.4% (inactive) in test [11]. Moreover, the growth is 63.4% (inactive) in [12]; 75.7% (inactive) in test [13]; 56.5% (inactive) in [14]; 46.5% (inactive) in test [15]; 79.5% (inactive) in test [16]; 50.4% (inactive) in test [17]. For the same compound, in test [18], the growth was 54.4% (inactive).

Turning to `OCc1ccccc1F`, the growth was 15% (inactive) in test [1]; 31.3% (inactive) in test [2]; 126% (inactive) in test [3]; 103% (inactive) in test [4]; 80.5% (inactive) in [5]; 71.9% (inactive) in test [6]. Further, the growth in test [7] was 95.7% (inactive); in test [8], 84% (inactive); in test [9], 75.8% (inactive); in test [10], 26.3% (inactive); in test [11], 84.5% (inactive); in test [12] it was 84.7% (inactive). The growth in test [13] was 107% (inactive); in test [14], 6.49% (active); in test [15], 18.7% (inactive); in [16], 98.5% (inactive); in [17] it was 83.9% (inactive); in [18] it was 91.8% (inactive).

As to `Nc1ccc(Cl)c(S(=O)(=O)O)c1`, the growth in test [1] was 101% (inactive); in [2], 105% (inactive); in test [3] it was 93.3% (inactive); in test [4], 94.4% (inactive); in test [5], 99.8% (inactive); in test [6] it was 108% (inactive). Further, the growth in test [7] is 101% (inactive); in test [8], 102% (inactive); in [9], 97.5% (inactive); in [10], 88.2% (inactive); in [20], 106% (inactive); in test [11], 96.6% (inactive). The growth in test [12] is 77.9% (inactive); in [13], 98.5% (inactive); in test [14], 97.2% (inactive); in test [15] it was 95.2% (inactive); in test [16], 84% (inactive); in test [17] it was 106% (inactive). Moreover, the growth in test [18] is 109% (inactive).

As for `O=C(c1ccc(Cl)cc1)C1C(c2ccccc2)C1[N+](=O)[O-]` (stereo unspecified), the growth in test [1] is 102% (inactive); in test [2], 97.2% (inactive); in [3], 106% (inactive); in test [4], 97.1% (inactive); in test [6], 90.5% (inactive); in test [7], 96.9% (inactive). Besides, the growth is 91.1% (inactive) in test [8]; 95.2% (inactive) in test [9]; 111% (inactive) in test [19]; 106% (inactive) in [10]; 105% (inactive) in test [20]; 104% (inactive) in test [11]. The growth is 74.8% (inactive) in test [12]; 95.1% (inactive) in test [13]; 111% (inactive) in test [14]; 99.1% (inactive) in test [15]; 86.3% (inactive) in test [16]; 103% (inactive) in test [17]. In [18], the growth was 83.7% (inactive).

With `CCOC(=O)CN1CCC(C(=O)OCC)CC1`, the growth in [1] is 125% (inactive); in test [2], 104% (inactive); in [3], 106% (inactive); in test [4], 110% (inactive); in test [5], 107% (inactive); in test [6], 88.8% (inactive). The growth in test [7] was 103% (inactive); in [8] it was 94.6% (inactive); in test [9], 99.3% (inactive); in [10], 111% (inactive); in test [20] it was 127% (inactive); in test [11] it was 99.7% (inactive). The growth in test [12] is 94.9% (inactive); in [13] it was 106% (inactive); in test [14] it was 111% (inactive); in [15] it was 116% (inactive); in [16], 91.5% (inactive); in test [17], 89.5% (inactive). For the same compound, the growth in [18] was 106% (inactive).

The record behind these values is PubChem BioAssay (NCI).
